According to PubChem BioAssay (NCATS):
Values joined by “and” are separate entries in the source; they are usually repeats but may differ in a detail not shown here. Identical values can stand only once. Inconclusive results are not listed. Values without a mark were called inactive. Active and inactive are the calls of the source. The call rests on the fitted dose curve; in most records, active means well fitted inhibition curve with a large enough effect; inconclusive means small, poorly fitted or top-dose-only effect; inactive means flat fitted curve, though single readings scatter.

target: Voltage-gated inwardly rectifying potassium channel KCNH2 (Homo sapiens) (UniProt Q12809); test: qHTS Assay for Small Molecule Inhibitors of the Human hERG Channel Activity (AID 588834); settings: U2OS BacMam hERG, FluxOR thallium flux fluorescence; series mostly up to 46.1 µM; activity change, negative = inhibition: at the top concentration;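 further: lower thallium flux fluorescence means stronger hERG block; nearly all actives have a fitted effect of over 50% in size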; on activity change, negative = inhibition: top concentration of the series differs between compounds; on the % scale 0 is the no-effect control and ±100 the full control effect
In short: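 U2OS cells BacMam-transduced with hERG, 2000 cells/well, compound ~10 min at 37 °C before stimulation buffer. FluxOR thallium flux fluorescence read kinetically on FDSS; decrease indicates block; AC50 from Hill fits.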
Potency means the concentration at half of the fitted maximal effect.

Voltage-gated inwardly rectifying potassium channel KCNH2 (Homo sapiens), sequence (Q12809 whole entry, looked up): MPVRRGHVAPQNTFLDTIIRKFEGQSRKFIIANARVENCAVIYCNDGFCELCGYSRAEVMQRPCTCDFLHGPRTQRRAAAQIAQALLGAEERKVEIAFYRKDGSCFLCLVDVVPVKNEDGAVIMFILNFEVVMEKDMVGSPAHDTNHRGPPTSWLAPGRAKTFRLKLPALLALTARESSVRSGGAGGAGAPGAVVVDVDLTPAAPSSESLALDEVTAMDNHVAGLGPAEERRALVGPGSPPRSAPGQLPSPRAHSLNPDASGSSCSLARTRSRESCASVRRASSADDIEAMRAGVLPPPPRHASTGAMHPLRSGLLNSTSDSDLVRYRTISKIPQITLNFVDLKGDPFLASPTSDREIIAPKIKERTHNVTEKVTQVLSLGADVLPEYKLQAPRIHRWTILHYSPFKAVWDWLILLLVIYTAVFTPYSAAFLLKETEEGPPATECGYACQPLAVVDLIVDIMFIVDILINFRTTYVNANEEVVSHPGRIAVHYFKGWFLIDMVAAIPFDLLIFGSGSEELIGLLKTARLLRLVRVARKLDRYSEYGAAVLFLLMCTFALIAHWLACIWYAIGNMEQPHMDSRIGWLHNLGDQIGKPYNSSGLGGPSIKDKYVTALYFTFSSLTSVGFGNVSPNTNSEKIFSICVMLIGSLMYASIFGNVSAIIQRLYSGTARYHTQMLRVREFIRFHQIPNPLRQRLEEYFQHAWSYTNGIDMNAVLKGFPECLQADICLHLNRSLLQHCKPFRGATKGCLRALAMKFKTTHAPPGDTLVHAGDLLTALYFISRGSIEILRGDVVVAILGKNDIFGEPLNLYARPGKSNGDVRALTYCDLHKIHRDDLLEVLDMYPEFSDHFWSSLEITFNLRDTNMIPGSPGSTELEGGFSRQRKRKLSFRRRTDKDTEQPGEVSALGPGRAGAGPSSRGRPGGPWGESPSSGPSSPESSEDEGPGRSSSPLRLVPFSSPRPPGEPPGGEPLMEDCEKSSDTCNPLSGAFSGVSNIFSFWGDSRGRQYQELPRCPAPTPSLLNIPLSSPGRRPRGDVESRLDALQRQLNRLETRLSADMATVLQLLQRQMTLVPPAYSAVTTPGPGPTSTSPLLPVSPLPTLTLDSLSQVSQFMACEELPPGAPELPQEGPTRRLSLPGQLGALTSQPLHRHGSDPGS

Compared with CCC1(c2ccccc2)C(=O)N(COC)C(=O)N(COC)C1=O, CN1C(=O)CC(=O)N(c2ccccc2)c2cc(Cl)ccc21 is lower in “activity change, negative = inhibition” value: 8.15% for the first, 2.55% for the second.

Compared with NC(=O)CS(=O)C(c1ccccc1)c1ccccc1 (stereo unspecified), NNc1ccccc1 is higher in “activity change, negative = inhibition” value: 1.41% for the first, 3.85% for the second.

Compared with C[C@@H]1O[C@@H]1P(=O)(O)O, CCCCCN(C)CCC(O)(P(=O)(O)O)P(=O)(O)O is lower in “activity change, negative = inhibition” value: 18.1% for the first, 6.54% for the second.

Compared with O=C1OC(c2ccc(O)c(S(=O)(=O)O)c2)(c2ccc(O)c(S(=O)(=O)O)c2)c2c(Br)c(Br)c(Br)c(Br)c21, C[C@](O)(CS(=O)(=O)c1ccc(F)cc1)C(=O)Nc1ccc(C#N)c(C(F)(F)F)c1 is higher in “activity change, negative = inhibition” value: 0.831% for the first, 4.13% for the second.

First: Clc1ccc2c(c1)C(c1ccccc1)=NCc1nncn1-2
Second: Cc1nnc2n1-c1ccc(Cl)cc1C(c1ccccc1Cl)=NC2
The “activity change, negative = inhibition” value of the first is higher: 2.18% for the first, -1.59% for the second.

First: CC(C)(C)NCC(O)c1cc(Cl)c(N)c(C(F)(F)F)c1 (stereo unspecified)
Second: CN=C1CN(O)C(c2ccccc2)=c2cc(Cl)ccc2=N1
The “activity change, negative = inhibition” value of the first is lower: -3.42% for the first, 16.7% for the second.

First: CC(C)C[C@H](CN)CC(=O)O
Second: CCCCCCC(=O)CCCCCC/C=C/C[C@@H](O)[C@H](O)[C@@](N)(CO)C(=O)O
The “activity change, negative = inhibition” value of the first is higher: -7.62% for the first, -15.4% for the second.

Compared with COC1CC(=C(c2cccs2)c2cccs2)C[N+](C)(C)C1 (stereo unspecified), COc1ccc2c(c1)C13CCCC[C@@H]1C(C2)N(C)CC3 (stereo partly specified) is lower in “activity change, negative = inhibition” value: 8.83% for the first, -14.8% for the second.

Compared with NC1=NC(=O)C(c2ccccc2)O1 (stereo unspecified), O=C1CN=C(c2ccccc2)c2cc([N+](=O)[O-])ccc2N1 is lower in “activity change, negative = inhibition” value: 25% for the first, -19.6% for the second.

Going from O=C(N/N=C/c1ccc([N+](=O)[O-])o1)c1cc([N+](=O)[O-])cc([N+](=O)[O-])c1O to O=[N+]([O-])O[C@H]1CO[C@H]2[C@@H]1OC[C@H]2O[N+](=O)[O-], the “activity change, negative = inhibition” value rises from 2.17% to 12.1%.

Going from COP(=S)(OC)Oc1ccc(S(=O)(=O)N(C)C)cc1 to CCCCCCCCCC(=O)O[C@H]1CC[C@H]2[C@@H]3CCC4=CC(=O)CC[C@@H]4[C@H]3CC[C@]12C, the “activity change, negative = inhibition” value falls from 5.52% to -16.1%.

O=c1[nH]oc2c1CCNC2 was tested, and the Potency was “inactive”.
For C=C(C)[C@H]1CN[C@H](C(=O)O)[C@H]1CC(=O)O, the Potency was “inactive”.
With CN1C(=O)CCS(=O)(=O)C1c1ccc(Cl)cc1 (stereo unspecified) the Potency was “inactive”.
For CCCCC/C=C\C/C=C\C/C=C\C/C=C\CCCC(=O)NCC(=O)O, the Potency was “inactive”.
For C=CCN1C[C@H](C)N([C@H](c2ccc(C(=O)N(CC)CC)cc2)c2cccc(OC)c2)C[C@H]1C, the Potency was 3.98 µM (active).
With CN1CCC(O)(c2ccc(F)cc2)C(C(=O)c2ccc(F)cc2)C1 (stereo unspecified) the Potency was 14.1 µM (active).
In the case of CC(C)(C)NCC(O)c1ccccc1Cl (stereo unspecified), the Potency is reported as “inactive”.
For O=C(CCCN1CCC2(CC1)C(=O)NCN2c1ccccc1)c1ccc(F)cc1, the Potency was 1.78 µM (active) and 1 µM (active).
In the case of CC(C)=CC1C(C(=O)OCN2C(=O)C3=C(CCCC3)C2=O)C1(C)C (stereo unspecified), the Potency is reported as 20 µM (active).

Compared with CNC(C)(C)Cc1ccccc1, CC(C)c1c(CN(C)C(C)Cc2ccccc2)n(C)n(-c2ccccc2)c1=O (stereo unspecified) is lower in “activity change, negative = inhibition” value: 5.65% [at 20.6 µM] for the first, -3.02% [at 20.6 µM] for the second.

For CC(=O)OCC1=C(C(=O)O)N2C(=O)[C@@H](N)[C@H]2SC1, the “activity change, negative = inhibition” value was 4.28% [at 20.6 µM].

For O=C(O)/C=C\C(=O)O, the “activity change, negative = inhibition” value was 9.57% [at 92.2 µM].

target: Luciferin 4-monooxygenase (Photinus pyralis) (UniProt P08659); test: Biochemical firefly luciferase enzyme assay for NPC (AID 624030); further: nearly all actives have a fitted effect of over 70% in size;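 on activity change, negative = inhibition: purified P. pyralis luciferase at 10 nM with luciferin and ATP substrate; 0% = DMSO and -100% = full luciferase inhibition by PTC124 control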; settings: purified P. pyralis luciferase, luminescence, 5 min; series mostly up to 58.6 µM; activity change, negative = inhibition: at the top concentration
In short: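 Purified P. pyralis luciferase at 10 nM in 50 mM Tris Acetate (final), luminescence read within 5 minutes of enzyme addition to compounds. Activity normalised to PTC124 versus DMSO; concentration-response curves classed by r2, magnitude and activity.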

Luciferin 4-monooxygenase (Photinus pyralis), sequence (P08659 whole entry, looked up): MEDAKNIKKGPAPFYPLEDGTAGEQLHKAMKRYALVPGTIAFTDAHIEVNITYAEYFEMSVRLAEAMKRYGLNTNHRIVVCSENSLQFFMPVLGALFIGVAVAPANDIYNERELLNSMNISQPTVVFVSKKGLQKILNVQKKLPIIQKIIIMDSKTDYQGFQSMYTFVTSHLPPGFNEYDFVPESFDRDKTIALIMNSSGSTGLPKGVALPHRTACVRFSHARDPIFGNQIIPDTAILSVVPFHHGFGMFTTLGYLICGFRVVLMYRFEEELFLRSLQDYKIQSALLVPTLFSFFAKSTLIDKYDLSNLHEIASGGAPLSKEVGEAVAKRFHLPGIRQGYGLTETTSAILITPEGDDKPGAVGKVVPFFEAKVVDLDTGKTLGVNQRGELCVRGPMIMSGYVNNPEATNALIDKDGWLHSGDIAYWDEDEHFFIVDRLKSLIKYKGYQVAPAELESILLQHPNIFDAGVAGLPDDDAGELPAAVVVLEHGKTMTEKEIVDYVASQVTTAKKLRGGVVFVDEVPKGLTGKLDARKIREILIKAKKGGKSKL

First: CCC1(c2ccccc2)C(=O)N(COC)C(=O)N(COC)C1=O
Second: CN1C(=O)CC(=O)N(c2ccccc2)c2cc(Cl)ccc21
The “activity change, negative = inhibition” value of the first is lower: -1.82% for the first, 4.47% for the second.

Going from O=c1[nH]oc2c1CCNC2 to O=C(CCCN1CCC2(CC1)C(=O)NCN2c1ccccc1)c1ccc(F)cc1, the “activity change, negative = inhibition” value rises from 1.06% to 7.02%.

Compared with C=C(C)[C@H]1CN[C@H](C(=O)O)[C@H]1CC(=O)O, CC(C)=CC1C(C(=O)OCN2C(=O)C3=C(CCCC3)C2=O)C1(C)C (stereo unspecified) is higher in “activity change, negative = inhibition” value: -1.45% for the first, 0.112% for the second.

First: NC(=O)CS(=O)C(c1ccccc1)c1ccccc1 (stereo unspecified)
Second: NNc1ccccc1
The “activity change, negative = inhibition” value of the first is higher: 4.14% for the first, -2.75% for the second.

First: Clc1ccc2c(c1)C(c1ccccc1)=NCc1nncn1-2
Second: Cc1nnc2n1-c1ccc(Cl)cc1C(c1ccccc1Cl)=NC2
The “activity change, negative = inhibition” value of the first is higher: 2.16% for the first, 1.54% for the second.

Going from C=CCN1C[C@H](C)N([C@H](c2ccc(C(=O)N(CC)CC)cc2)c2cccc(OC)c2)C[C@H]1C to CN1CCC(O)(c2ccc(F)cc2)C(C(=O)c2ccc(F)cc2)C1 (stereo unspecified), the “activity change, negative = inhibition” value falls from 3.25% to -0.937%.

Going from C[C@](O)(CS(=O)(=O)c1ccc(F)cc1)C(=O)Nc1ccc(C#N)c(C(F)(F)F)c1 to CC(C)(C)NCC(O)c1cc(Cl)c(N)c(C(F)(F)F)c1 (stereo unspecified), the “activity change, negative = inhibition” value rises from -8.55% to 0.553%.

Going from CC(C)(C)NCC(O)c1ccccc1Cl (stereo unspecified) to COC1CC(=C(c2cccs2)c2cccs2)C[N+](C)(C)C1 (stereo unspecified), the “activity change, negative = inhibition” value rises from 0.511% to 9.57%.

First: COc1ccc2c(c1)C13CCCC[C@@H]1C(C2)N(C)CC3 (stereo partly specified)
Second: CCCCCCCCCC(=O)O[C@H]1CC[C@H]2[C@@H]3CCC4=CC(=O)CC[C@@H]4[C@H]3CC[C@]12C
The “activity change, negative = inhibition” value of the first is higher: 10.3% for the first, -0.343% for the second.

First: COP(=S)(OC)Oc1ccc(S(=O)(=O)N(C)C)cc1
Second: O=C1CN=C(c2ccccc2)c2cc([N+](=O)[O-])ccc2N1
The “activity change, negative = inhibition” value of the first is lower: -9.02% for the first, 4.91% for the second.

CNC(C)(C)Cc1ccccc1 was tested, and the “activity change, negative = inhibition” value was 2.99% [at 24.9 µM].

With CN1C(=O)CCS(=O)(=O)C1c1ccc(Cl)cc1 (stereo unspecified) the Potency was “inactive”.
With O=C1OC(c2ccc(O)c(S(=O)(=O)O)c2)(c2ccc(O)c(S(=O)(=O)O)c2)c2c(Br)c(Br)c(Br)c(Br)c21 the Potency was 28.7 µM (active).
O=C(N/N=C/c1ccc([N+](=O)[O-])o1)c1cc([N+](=O)[O-])cc([N+](=O)[O-])c1O was tested, and the Potency was 36.1 µM (active).
With CCCCCCC(=O)CCCCCC/C=C/C[C@@H](O)[C@H](O)[C@@](N)(CO)C(=O)O the Potency was “inactive”.

CCCCC/C=C\C/C=C\C/C=C\C/C=C\CCCC(=O)NCC(=O)O was tested, and the activity change, negative = inhibition was -1.65% [at 5.2 µM].
